# TbPYK inhibitor = T. brucei pyruvate kinase inhibition; TbPYK enzyme, Kinase-Glo Plus ATP luminescence, 45 min; AID 624173; Potency, µM (doses to about 76.8 µM), inactives show at the top dose activity, negative = inhibition, hits mostly inhibitors; actives 0.12% (n = 410,000); further: nearly all actives have a fitted effect of over 50% in size
#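 Glycolytic pyruvate kinase of T. brucei was incubated with substrate, test compound and 130 uM ADP for 45 minutes at room temperature. Luminescent Kinase-Glo Plus signal was measured after 10 minutes.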
# RE007 growth inh = less growth of the S. pombe RE007 Vpr strain. S. pombe RE007 Vpr strain, BacTiter-Glo ATP luminescence, 24 h. Potency, µM (series often up to 92.2 µM), without a hit: at the highest dose activity change, negative = less growth, usual class: inhibitors. actives 0.21% (n = 360,000). AID 651644; active means well fitted falling curve with a large enough effect; inconclusive means small, poorly fitted or top-dose-only effect; inactive means no such curve, though single readings can be large or run the other way; further: nearly all actives have a fitted effect of over 50% in size
#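 Fission yeast RE007 carrying one integrated HIV-1 vpr copy, seeded at OD 0.01 in PMG+AL medium with 23 nL pinned compound. Grown 24 h at 30 degrees; viability read by BacTiter-Glo luminescence after 5 min.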
# Giardia FBPA inh-1 = inhibitors of Giardia lamblia fructose-1,6-bisphosphate aldolase. Potency, µM (series often up to 59.6 µM), for inactives: top-dose activity, negative = inhibition, actives largely listed as inhibitors. purified Giardia FBPA. A8B2U2. AID 2451. actives 0.71% (n = 290,000); further: nearly all actives have a fitted effect of over 55% in size
# Target sequence (A8B2U2 whole entry, looked up): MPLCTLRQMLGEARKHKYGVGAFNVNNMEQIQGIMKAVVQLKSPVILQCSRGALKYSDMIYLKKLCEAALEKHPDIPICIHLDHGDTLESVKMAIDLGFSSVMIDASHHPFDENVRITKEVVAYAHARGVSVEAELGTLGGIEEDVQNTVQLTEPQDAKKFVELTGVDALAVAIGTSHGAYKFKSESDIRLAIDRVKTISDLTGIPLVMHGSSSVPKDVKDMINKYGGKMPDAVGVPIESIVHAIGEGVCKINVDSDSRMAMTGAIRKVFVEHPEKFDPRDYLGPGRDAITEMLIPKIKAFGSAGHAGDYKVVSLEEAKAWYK
#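 40 nM FBPA preincubated 10 min at RT with compound (up to 57.5 uM final), then substrate plus GAPDH/TPI/NAD/arsenate coupling and diaphorase/resazurin added. Fluorescence read after 20 min at RT, 525/598 nm.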
# AmpC no deterg = blocks E. coli AmpC beta-lactamase in detergent-free assay; P00811; AmpC nitrocefin hydrolysis, absorbance 480 nm, 0.0001% Triton; Potency, µM (titrated, usually from 57.1 µM), for the others: at the highest dose activity change, negative = inhibition, most hits filed as inhibitors; actives 0.52% (n = 330,000);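 further: plate controls were no compound for no effect and no enzyme for full effect; nearly all actives have a fitted effect of over 20% in size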
#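 20 mM phosphate pH 7.0 + 0.01% (detergent screen) or 0.0001% Triton X-100; 5.3 nM AmpC reagent; cpd preinc 15 min RT; nitrocefin (800 uM stock) to start; A480 q20 s × 4 min; Activity was normalised to no-enzyme and no-compound control wells.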
# LmPK inh = blocks Leishmania mexicana pyruvate kinase activity. purified LmPK, Kinase-Glo ATP luminescence, 1 h. Potency, µM (titrated, usually from 57.5 µM), for inactives: at the top dose activity change, negative = inhibition, hits mostly inhibitors. actives 0.37% (n = 290,000)
# Target sequence (Q27686 whole entry, looked up): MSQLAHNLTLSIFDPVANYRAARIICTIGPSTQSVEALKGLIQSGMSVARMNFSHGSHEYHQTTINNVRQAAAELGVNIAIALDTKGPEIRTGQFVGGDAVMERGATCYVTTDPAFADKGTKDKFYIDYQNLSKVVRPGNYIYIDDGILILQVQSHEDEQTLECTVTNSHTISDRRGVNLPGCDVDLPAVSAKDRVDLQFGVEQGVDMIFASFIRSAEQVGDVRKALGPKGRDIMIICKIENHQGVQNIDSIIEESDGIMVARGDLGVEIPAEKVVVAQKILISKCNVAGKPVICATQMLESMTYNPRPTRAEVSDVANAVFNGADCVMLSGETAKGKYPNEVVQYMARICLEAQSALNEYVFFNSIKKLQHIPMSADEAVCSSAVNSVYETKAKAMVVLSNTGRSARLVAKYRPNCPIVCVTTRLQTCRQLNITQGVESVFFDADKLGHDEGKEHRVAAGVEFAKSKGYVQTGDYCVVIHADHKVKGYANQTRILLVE
#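 ATP generated from ADP (0.1 mM) and PEP (0.5 mM) by 0.1 nM LmPK over 1 h at room temperature (pH 7.2 imidazole buffer) was detected by coupled luciferase luminescence. Values were normalized to uninhibited and no-enzyme wells.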
# AmpC inh detg = blocks E. coli AmpC beta-lactamase in detergent assay. P00811. AmpC hydrolysis of nitrocefin, absorbance 480 nm, 0.01% Triton. Potency, µM (titrated, usually from 114 µM), without a hit: at the highest dose activity change, negative = inhibition, actives largely listed as inhibitors. actives 0.041% (n = 370,000). AID 485294;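 further: 0% = no-compound wells and -100% = no-enzyme wells; nearly all actives have a fitted effect of over 25% in size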
#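 AmpC (5.3 nM in the dispensed reagent) in 20 mM phosphate pH 7.0 with 0.01% (detergent screen) or 0.0001% Triton X-100 was preincubated with compounds for 15 min at room temperature. Nitrocefin was then added from an 800 uM solution, and hydrolysis was followed at 480 nm.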
# Giardia growth = blocks growth of Giardia lamblia trophozoites; shares compounds with Giardia FBPA inh-1; Giardia lamblia trophozoite growth inhibition; Potency, µM (top dose mostly 57.5 µM), inactives show at the top dose activity change, negative = inhibition, usual class: inhibitors; actives 5% (n = 1,500); AID 2785;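 further: trophozoites exposed to compound for 48 h at 37 °C; nearly all actives have a fitted effect of over 70% in size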
# Mammal cell tox = mammalian cytotoxicity of Giardia aldolase inhibitor hits | shares compounds with Giardia FBPA inh-1 | mammalian cell viability counter-screen, qHTS | Potency, µM (titrated, usually from 57.5 µM), without a hit: top-dose viability change, negative = toxicity, actives largely listed as inhibitors | actives 4% (n = 1,500) | AID 2786;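 further: Chinese hamster ovary cells used as mammalian cytotoxicity surrogate; viability measured as cellular ATP by luminescence; compound exposure lasted 48 h before reading; nearly all actives have a fitted effect of over 60% in size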
# Giardia FBPA inh-2 = confirmation of Giardia fructose-bisphosphate aldolase inhibitors; AID 2787; Potency, µM (highest dose often 57.5 µM), without a hit: at the highest dose activity change, negative = inhibition, actives largely listed as inhibitors; purified Giardia aldolase enzyme activity, qHTS; shares compounds with Giardia FBPA inh-1; actives 5% (n = 1,500); further: nearly all actives have a fitted effect of over 45% in size
# Rabbit FBPA inh = blocks rabbit muscle aldolase in Giardia aldolase selectivity test. Potency, µM (series often up to 57.5 µM), without a hit: at the top dose activity, negative = inhibition, usual class: inhibitors. AID 2794. actives 4% (n = 1,500). Rabbit muscle FBPA enzyme inhibition, selectivity counter-screen. shares compounds with Giardia FBPA inh-1; further: nearly all actives have a fitted effect of over 60% in size
# GAPDH coupling = GAPDH inhibition flagged for Giardia aldolase hits | actives 6% (n = 1,500) | Potency, µM (series often up to 57.5 µM), for the others: top-dose activity change, negative = inhibition, actives largely listed as inhibitors | shares compounds with Giardia FBPA inh-1 | GAPDH coupling enzyme counterscreen, biochemical, qHTS; further: nearly all actives have a fitted effect of over 55% in size
# * hit, by the source's call; ? = inconclusive; / = no result given; [ ] = dose if it differs, or a comment. Compounds with a hit are over-represented: about 1.4% of the library has one in this group of screens. Unless noted, the call rests on the fitted dose curve; in most records, active means well fitted curve in the direction sought with a large enough effect; inconclusive means small, poorly fitted or top-dose-only effect, or another doubt; inactive means no such curve, though single readings can be large; an effect the other way counts as inactive or inconclusive. Unless noted, on the % scale 0 is the no-effect control and ±100 the full control effect; potency means the concentration at half of the fitted maximal effect.
SMILES,TbPYK inhibitor,RE007 growth inh,Giardia FBPA inh-1,AmpC no deterg,LmPK inh,AmpC inh detg,Giardia growth,Mammal cell tox,Giardia FBPA inh-2,Rabbit FBPA inh,GAPDH coupling
COc1ccc(-c2csc(N(CCCN(C)C)C(=O)c3ccccc3F)n2)cc1,9%,-17%,28µM*,122%,2%,?,-25%,-13%,3%,9%,8%
N#Cc1c(-c2ccc(Cl)cc2)cc(-c2ccccc2)nc1SCC(=O)O,6%,5%,11%,-28%,-1%,0%,/,/,/,/,/
O=C(CSc1nn(-c2ccccc2)c(=S)s1)Nn1cnnc1,1%,6%,11%,-6%,-3%,-7%,/,/,/,/,/
N#CCC(=O)Nn1c(=S)[nH]c2ccccc2c1=O,-2%,13%,3.5µM*,-36%,-12%,-12%,-1%[38.3 µM],5%,-14%,6%,1%
Cc1ccc(CNC(=O)CSc2nc3ccccc3[nH]2)cc1,-7%,-4%,13µM*,-19%,2%,0%,39%,3%,4%,8%,-9%
COc1ccc(CNc2ncc(-c3ccccc3)n2C)cc1,14%,-15%,18µM*,-14%,6%,-14%,-18%,25%,1%,1%,9%
Cc1ccc(C2=NC(=O)/C(=C/c3cc(O)c(O)c(Br)c3)S2)cc1,?,-5%,16µM*,18µM*,-19%,2%,7%[10.4 µM],-18%,-15%,-9%,10%
O=C(Oc1c(CN2CCOCC2)cc(Cl)c2cccnc12)c1ccccc1F,4%,?,16µM*,-5%,4%,7%,7.9µM*,7.9µM*,?,?,-27%
COc1cc(C(=O)NC(=S)Nc2ccc([N+](=O)[O-])cc2)cc(OC)c1OC,-4%,-15%,13µM*,-13%,2%,-5%,-25%,-3%,11%,8%,5%
CCOC(=O)CSc1nnc(-c2c[nH]c3ccccc23)n1CC,-2%,-3%,-2%,-7%,6%,-1%,/,/,/,/,/
CCOc1ccc(CNC(=O)CCCn2c(=O)c3cccn3c3ccc(F)cc32)cc1,0%,/,/,/,/,17%,/,/,/,/,/
Cc1cc(C)n(CC(=O)O)c(=O)c1[N+](=O)[O-],-11%,18%,7.9µM*,-20%,0%,8%,-25%,19%,-9%,-4%,5%
CC(=O)Nc1ccc(NC(=O)CC2Nc3cccc4cccc(c34)NC2=O)cc1 (stereo not drawn),6%,9%,-23%,-26%,6%,-2%,/,/,/,/,/
CCc1nnc(N/N=C/c2ccc(O)c(OC)c2)n1N,0%,-5%,20µM*,-22%,11%,-18%,3%[10.4 µM],1%,?,?,-20%
c1ccc(-c2ccccc2OCCOCCN2CCNCC2)cc1,0%,22%,20µM*,31%,-4%,-5%,?,6%,-3%,3%,-16%
CCCCCCC(=O)N(O)C1CC(=O)N(c2ccc(Br)cc2)C1=O (stereo not drawn),-33%,?,-2%,-37%,?,12%,/,/,/,/,/
Cc1nc(C(=O)NNC(=O)c2ccc(Cl)cc2)cs1,-1%,-16%,18µM*,-11%,-6%,2%,?,-26%,1%,6%,8%
COc1cccc(C2CC(=O)N3CN(c4cccc(Cl)c4C)CSC3=C2C#N)c1OC (stereo not drawn),?,-4%,?,71%,20%,?,/,/,/,/,/
CC(=O)Nc1cccc(/C(C)=N/NC(N)=S)c1,-11%,19%,18µM*,-12%,-4%,-8%,14%,-20%,7%,3%,7%
O=[N+]([O-])c1ccc(NC(=S)NCCc2ccccc2)cc1,-11%,-3%,-2%,-43%,0%,-5%,/,/,/,/,/
Cc1ccc(N2CCN(C(=O)C3CCN(c4ncnc5c4nc4n5CCCCC4)CC3)CC2)c(C)c1,-5%,/,/,/,/,18%,/,/,/,/,/
Oc1cc2ccccc2cc1-c1n[nH]c(=S)n1Cc1ccco1,?,3%,-21%,-45%,?,6%,/,/,/,/,/
COc1ccc(NC(=S)N2CCC(c3ccc(C)cc3)C2)cc1 (stereo not drawn),-17%,17%,7%,-15%,-3%,-8%,/,/,/,/,/
O=C(C1CCCN(Cc2ccc(Br)cc2)C1)N1CCCCC1 (stereo not drawn),22%,-1%,?,2%,-1%,1%,/,/,/,/,/
CCCOc1ccc(N2C(=O)CC(NCc3ccc(S(N)(=O)=O)cc3)C2=O)cc1 (stereo not drawn),2%,-3%,-9%,-2%,11%,2%,/,/,/,/,/
SMILES,TbPYK inhibitor,RE007 growth inh,Giardia FBPA inh-1,AmpC no deterg,LmPK inh,AmpC inh detg,Giardia growth,Mammal cell tox,Giardia FBPA inh-2,Rabbit FBPA inh,GAPDH coupling
c1ccc(Sc2ccccn2)cc1,-2%,-24%,/,/,/,/,/,/,/,/,/
CCCn1c(C(C)NS(=O)(=O)c2ccccc2)n[nH]c1=S (stereo not drawn),?,2%,10µM*,-16%,-18%,2%,73%,12%,-1%,-1%,6%
CN(CCc1ccccn1)Cc1ccc(Cl)c(Cl)c1,-6%,-22%,?,14%,0%,0%,/,/,/,/,/
COc1cccc(N/N=C/c2cccc(Br)c2O)c1,0%,4%,-10%,?,-6%,-1%,/,/,/,/,/
Cc1ccccc1C(=O)NC(=S)Nc1ccccc1C(=O)O,-7%,28%,-5%,-12%,0%,-2%,/,/,/,/,/
O=C1CCCC2=C1C(c1ccccc1)C1C(=O)c3ccccc3C1=N2 (stereo not drawn),?,1%,-12%,-45%,0%,1%,/,/,/,/,/

# Screening results: PubChem BioAssay, National Center for Advancing Translational Sciences (NCATS)
